The experiment has as its system HepG2. In words: GSK_TCMDC: Percent inhibition of human HepG2 cell line. Test compounds present at 10uM. It is filed as functional.
The term Inhibition denotes the share of the control response that was lost under treatment. A high value points to strong suppression. `Cc1[nH]c(C)c(-c2ccc(-c3ccccc3C(F)(F)F)nc2)c(=O)c1Br` returned an Inhibition of 0%.

`COc1cc(CNc2ncc(-c3ccsc3)c(-c3nccs3)n2)cc(OC)c1` registered an Inhibition of 3%. The compound `COc1ccc(C=CC(=O)Nc2ccc(N3CCCC3)cc2)cc1.Cl` gave an Inhibition of 0%. `O=C(Nc1cccc(CN2CCCN(Cc3ccccc3)CC2)c1)c1cc2ccccc2s1.O=C(O)C(F)(F)F`: the Inhibition came out at 41%. Consider `CN(Cc1cccc(O)c1)C1CCCN(c2cc(NC(=O)c3ccc(F)cc3)ccn2)C1.O=C(O)C(F)(F)F` (stereo not given), for which the Inhibition was 8%. `COc1ccc(Cl)cc1N1CCN(CCCNC(=O)c2ccc(-c3nc4cc5ccccc5cc4[nH]3)c(F)c2)CC1` yielded an Inhibition of 12%. Then `Cc1cccc2nc(-c3cccc(-c4ccc(NC(=O)Nc5ccc6c(c5)OCO6)cc4)c3)[nH]c12`, with 80%; and `COc1ccccc1C1CCN(C2CCC(NC(=O)/C=C/c3ccc4c(c3)OC(F)(F)O4)CC2)CC1` (stereo not given), with 52%. The compound `Nc1nc(Nc2cccc(Cl)c2)ncc1C(=O)NCc1ccncc1` had an Inhibition of 3%.

In turn, `O=C(C=Cc1ccc(Cl)c(Cl)c1)NCCCCCN1CCC(CCCNC(=O)C2CC2c2ccccc2)CC1` (stereo not given) showed an Inhibition of 45%. `COc1cc(Nc2nccc(N3CCC(NC(=O)c4cccc(C#N)c4)C3)n2)cc(OC)c1OC` (stereo not given) returned an Inhibition of 13%. The figure for `CC(C)(CNC(=O)C1CCN(Cc2ccoc2)CC1)c1nc(-c2ccc(Cl)c(O)c2)c(-c2ccncc2)[nH]1.Cl` is 0%; for `Cc1ccc(NC(=O)c2ccc(NCCCN(C)Cc3ccccc3)c([N+](=O)[O-])c2)cc1F` it is 12%.

Consider `Cl.N=C(N)c1ccc2[nH]c(SCc3ccccc3)nc2c1`, for which the Inhibition is on record as 0%. The figure for `O=C(COc1ccccc1Cc1ccccc1)Nc1cc(Cl)ccc1-n1cncn1` is 5%; for `COc1ccc(-c2cnc(N)c(-c3ccc(O)c(OC)c3)c2)cn1` it is 23%; for `c1ccc(-c2ccc(-c3nc4ccccc4[nH]3)cc2)cc1` it is 10%. `CC(C)Cc1c(O)nc(SCCN2CCOCC2)[nH]c1=O.Cl`: the Inhibition came to 19%. Then `C[C@@H]1CC[C@H](NC(=O)[C@H](CC2CCCC2)NC(=O)N2CCNCC2)C(=O)CN1S(=O)(=O)c1ccccn1.O=C(O)C(F)(F)F`, with 5%.

The compound `CN1CCC(C(=O)N(Cc2ccc(-c3ccc(CNCCc4ccc(S(C)(=O)=O)cc4)cn3)cc2)C2CCN(Cc3ccccc3)CC2)CC1.O=C(O)C(F)(F)F` gave an Inhibition of 11%. Then `CN1CCN(c2ccc(Nc3c4ccccc4nc4ccccc34)cc2)CC1`, with 0%; and `N#Cc1ccc(C=NNc2nc3ccccc3[nH]2)cc1`, with 0%. As to `CCCCN1CC[C@@H](CCC(O)c2ccnc3ccc(OCCC(C)C)cc23)[C@@H](CC)C1.O=C(O)C(=O)O` (stereo not given in full), the Inhibition was 22%. `CN(C)CCn1c(=N)n(CC(O)c2ccc(Cl)c(Cl)c2)c2ccccc21.Cl` (stereo not given) came in with an Inhibition of 20%. Then `COc1ccc2[nH]ccc(=NN=Cc3cccc(C)n3)c2c1`, with 16%; and `CCN(CCCN1CCCCC1)c1cc(C)nc(Nc2ccc(OC)cc2)n1.O=C(O)C(F)(F)F`, with 23%; and `COc1ccc2nc3cc(Cl)ccc3c(NCCCO)c2c1`, with 32%. The figure for `Cc1ccc2c(=O)n(C)c(=O)n(C)c2n1` is 15%; for `O=C(Nc1ccc2c(ccn2C2CCCN(Cc3cc(F)cc(F)c3F)CC2)c1)c1ccco1` (stereo not given) it is 7%; for `CCCc1cn2c3c(cc(C(=O)N[C@@H](Cc4ccccc4)[C@H](O)CNC4CCOCC4)cc13)N(C)S(=O)(=O)CC2.O=CO` it is 1%. For the compound `C=CCc1cc(C2CCN(CCCCNC(=O)c3ccc(-c4ccc(C#N)cc4)cc3)CC2)c(OCC(N)=O)c2c1CCCC2`, the Inhibition is listed as 43%.

For the compound `CCCCOC(=O)c1ccc(NC(=O)Nc2ccc(Cn3ncc(N4CCCNCC4)c(Cl)c3=O)cc2)cc1.O=C(O)C(F)(F)F`, the Inhibition is 2%.

In the case of `Cc1ccc2[nH]cc(/C=C/C(=O)NC3CCC(CCN4CCc5ccc(C#N)cc5CC4)CC3)c2c1.Cl` (stereo not given), the Inhibition turned out to be 11%. The figure for `COc1ccc(CCNCC(O)COc2nccc3c(S(=O)(=O)N4CCCNCC4)cccc23)cc1OC.Cl` (stereo not given) is 59%; for `O=C(NC1CC1)c1cnc(N2CCC(OCc3ccccc3)CC2)c(Cl)c1.O=C(O)C(F)(F)F` it is 0%.

The compound `CN(C)c1ccc(CN2CCC(CNC(=O)c3cc(-c4ccccc4F)cs3)C2)cc1.O=C(O)C(F)(F)F` (stereo not given) gave an Inhibition of 35%.

For `Br.Oc1ccccc1CCNC1CCc2ccccc2C1` (stereo not given), the Inhibition turned out to be 0%. The figure for `CCOc1ccc(-c2nonc2NC(=O)CC(C)C)cc1OCC` is 0%. The figure for `CC[C@H](C)CNC(=O)c1cncc(-c2cccc(CN(C)C3CCN(C)CC3)c2)c1.O=C(O)C(F)(F)F` is 9%; for `CCCN(CCC)C(=O)c1cc(-c2cccc(C)c2)nc2ccccc12` it is 17%.
